Hits are enriched below; roughly 1.2% of the tested compounds scored in any of these assays.
PrP 5UTR inh = suppresses PrP 5' UTR mRNA reporter expression; cell-based PrP 5' UTR mRNA reporter, plate reader; inhibition, % (no concentration beside the values); 0.35% of 340,000 active; AID 488862; in the data active means inhibition above about 52%; further: 0 = median of the neutral control wells
PrPC surface inh = inhibitors of human cell surface prion protein PrPC | P04156 | TR-FRET read-out | inhibition, % at 13.8 µM | 0.43% of 370,000 active; in the data active means inhibition above about 24%; further: 0% = median of the test wells and 100% = reference compound wells
Mtb UGM inh = Mtb UDP-galactopyranose mutase inhibition; P9WIQ1; purified UGM, fluorescence polarization probe displacement; inhibition, % at 10 µM; 0.06% of 320,000 active; in the data active means inhibition above about 10%, passing the limit was not always enough
Target sequence (P9WIQ1 whole entry, looked up): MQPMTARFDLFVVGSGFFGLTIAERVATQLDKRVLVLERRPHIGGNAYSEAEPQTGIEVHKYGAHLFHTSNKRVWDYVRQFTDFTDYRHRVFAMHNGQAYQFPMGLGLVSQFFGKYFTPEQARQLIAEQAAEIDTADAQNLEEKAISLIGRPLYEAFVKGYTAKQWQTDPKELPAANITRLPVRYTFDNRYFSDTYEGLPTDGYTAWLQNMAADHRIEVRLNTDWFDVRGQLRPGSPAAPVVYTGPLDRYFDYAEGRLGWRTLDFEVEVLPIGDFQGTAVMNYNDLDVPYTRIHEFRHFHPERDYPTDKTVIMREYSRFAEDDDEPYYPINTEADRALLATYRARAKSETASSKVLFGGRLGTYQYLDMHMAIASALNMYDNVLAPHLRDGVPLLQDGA
Rv3671c protease = inhibitors of M. tuberculosis serine protease Rv3671c | P9WHR9 | inhibition, % at 5.96 µM | 0.048% of 320,000 active | AID 2606;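 further: extracellular domain of Rv3671c used as enzyme; 0% = enzyme with DMSO and 100% = no enzyme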
FadD28 FP inh = inhibitors of Mycobacterium tuberculosis FadD28 bisubstrate binding. FadD28 bisubstrate probe binding, fluorescence polarization. 0.22% of 360,000 active. AID 588549. inhibition, % at 12.5 µM; in the data active means inhibition above about 8.5%, passing the limit was not always enough
PriA SSB inh = inhibitors of Klebsiella pneumoniae PriA binding to SSB C-terminal tail | AlphaScreen SSBct-PriA binding, biotinylated peptide | 0.6% of 430,000 active | inhibition, % at 33 µM; in the data active means inhibition mostly above about 37%, no sharp cut-off; inactive means mostly below about 20%;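 further: plate controls were negative control peptide for no effect and reference peptide for full effect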
Rv3671c confirm = confirmation of M. tuberculosis Rv3671c protease inhibitors; shares compounds with Rv3671c protease; inhibition, % at 5.96 µM; 40% of 140 active
PrP UTR cherry = prion 5' UTR mRNA inhibition, cherry-pick retest | shares compounds with PrP 5UTR inh | cell-based prion protein 5' UTR reporter, plate reader | inhibition, % at 2.5 µM | 48% of 1,100 active; in the data active means inhibition above about 54%
PrPC confirm = confirmation of inhibitors of cell surface human prion protein. shares compounds with PrPC surface inh. cell surface PrPC level, TR-FRET. inhibition, % at 13.8 µM. 65% of 1,500 active. AID 743200; in the data active means inhibition above about 25%
LD9 tox = counter-screen for PrPc inhibitors: cytotoxicity in LD9 cells; shares compounds with PrPC surface inh; luminescence viability; inhibition, % at 13.8 µM; 29% of 1,500 active; in the data active means inhibition above about 9.5%
The depositor's hits bear a star; i = inactive; . = not tested or not shown; ! = not confirmed by another sample. Unless noted, no stated cut-off is given here; in the data, active means inhibition above about 38%; inactive means the rest.

SMILES	PrP 5UTR inh	PrPC surface inh	Mtb UGM inh	Rv3671c protease	FadD28 FP inh	PriA SSB inh	PrP UTR cherry	others
O=C(Nc1ccc(Cl)c2ncsc12)c1cccc(C(F)(F)F)c1	.	.	.	.	.	-16	.
O=C(c1cc(COc2ccc3ncccc3c2)on1)N1CCCCCC1	-24	24	1	1	-1	3	.
COc1cnc(-c2ccccn2)nc1Sc1ccc(Cl)cc1	-11	10	0	-23	-4	-2	.
NNc1ccc2c(C(F)(F)F)cc(C(F)(F)F)nc2n1	-23	-5	2	3	0	10	.
Cc1ccc(OC2CCN(C(=O)Cn3ncccc3=O)C2)nn1 (centres undefined)	.	.	.	.	.	-7	.
COCCn1c(C)cc(C(=O)CSc2nnc(C)s2)c1C	57*	3	-1	3	-2	4	72*
Cc1ccc(NC(=O)CSc2nc3c(sc(=S)n3-c3ccccc3)c(=O)[nH]2)cc1C	.	.	.	.	.	0	.
O=C(CNCc1ccco1)Nc1ccc(N2CCCCCC2)cc1	83*	-3	-1	8	0	44	-12
CCC(=O)Nc1cccc(-c2ccc(N3CCC(C)CC3)nn2)c1	24	-8	-1	8	-3	-7	.
Cc1ccc(C2CC(c3ccccc3NS(C)(=O)=O)=NN2S(C)(=O)=O)cc1 (centres undefined)	.	.	.	.	.	-9	.
COCCn1c(C)cc(C(=O)COC(=O)c2cccc(O)c2)c1C	83*	1	0	3	-2	10	79*
CCN(CC)c1nc2ccccc2[nH]c1=O	0	3	1	5	-3	-9	.
Nc1ncnc2c1ccn2[C@@H]1O[C@H](CO)[C@@H](O)[C@H]1O	81*	77*	4	-8	1	-3	88*	PrPC confirm=68*;LD9 tox=94*
Fc1ccccc1COc1ccc(Br)cc1CNCc1ccncc1	-9	25*	-1	0	-2	-10	.	PrPC confirm=23;LD9 tox=17*
O=C(CC(O)CCc1ccccc1)c1ccc(O)cc1 (centres undefined)	79*	11	.	0	-4	2	-16
Cc1ccc2nc(-c3ccccc3)cn2c1	87*	3	-1	-4	-4	7	85*
O=C(CSc1nc(O)cc(=O)[nH]1)Nc1nc2ccccc2s1	.	.	.	.	.	-12	.
CS(=O)(=O)N1CCN(C(=O)C2CN(C(=O)c3cnccn3)C2)CC1	.	.	.	.	.	-6	.
COc1ccc(CCNC(=O)C(=O)Nc2cccc(N3CCCS3(=O)=O)c2)cc1	.	.	.	.	.	6	.
Brc1ccc2ncnc(NCc3ccco3)c2c1	-10	26*	-4	0	-3	2	.	PrPC confirm=32*;LD9 tox=13*
CC1(Cc2ccccc2OC(F)(F)F)C(=O)Nc2ccc(S(=O)(=O)NC3CCCCC3)cc21 (centres undefined)	.	20	.	.	-4	.	.
Cc1nn(C(C)(C)C)c(C)c1/C=N/OC(=O)Nc1ccc(Cl)cc1	94*	11	-2	5	-2	i	93*
COc1ccccc1N1CCN(S(=O)(=O)CCNC(=O)c2ccc([N+](=O)[O-])cc2)CC1	.	.	.	.	.	-1	.
COc1cc(SC)ccc1C(=O)Nc1nc2ccccc2[nH]1	96*	5	-2	3	-3	5	98*
CCC1CCCCN1C(=O)CSc1cccc2cccnc12 (centres undefined)	.	.	.	.	.	10	.
SMILES	PrP 5UTR inh	PrPC surface inh	Mtb UGM inh	Rv3671c protease	FadD28 FP inh	PriA SSB inh	PrP UTR cherry	others
Clc1ccccc1/C=C/c1nc(-c2ccccn2)no1	55*	4	2	-5	-1	-4	61*
Cn1nc(-c2ccc(F)cc2)cc1C(=O)Nc1ccc(CC(=O)NCc2cccs2)cc1	.	.	.	.	.	-16	.
Cc1c(C(=O)NCCS(=O)(=O)N2CCN(c3ccccc3)CC2)cccc1[N+](=O)[O-]	.	.	.	.	.	-4	.
CCOc1ccc([N+](=O)[O-])c(N)c1	-3	-15	2	-4	0	-2	.
Cn1cccc1/C=C1\SC(=Nc2ccc(O)cc2)NC1=O	69*	3	0	4	0	12	82*
O=C(NCc1ccc2c(c1)OCO2)[C@H]1CCCN(c2ccc(-n3cncn3)nn2)C1	.	.	.	.	.	-4	.
O=C(c1ccc(CSc2nc3ccncc3[nH]2)cc1)N1CCCCCC1	-11	10	0	5	-2	-4	.
COCCOc1cc(NC(=O)c2sccc2Oc2ccc([N+](=O)[O-])cc2F)c(Cl)cc1Cl	-9	-14	1	11	-1	26	.
CS(=O)(=O)c1ccc(C(=O)NNC(=O)c2cc(-c3ccccc3)n[nH]2)cc1	-23	0	4	-6	-4	-5	.
O=C(NCc1nc2ccccc2[nH]1)c1ccc([N+](=O)[O-])cc1	74*	-33	1	-1	-3	-12	-26
Cc1[nH]nc2ccc(-c3cncc(OC[C@@H](N)Cc4c[nH]c5ccccc45)c3)cc12	95*	.	.	.	-12	1	91*
CN1OC(Cn2cc(C#N)c(=O)n(C)c2=O)CC1c1ccccc1 (centres undefined)	-15	25*	-1	7	-1	-1	.	PrPC confirm=4;LD9 tox=1
CCOc1ccc(-n2nnnc2CNC(=O)Nc2ccccc2Cl)cc1	.	.	.	.	.	-2	.
CCCCCCCC[n+]1cccc(C(=O)N(CC)CC)c1	-10	1	3	-8	-4	2	.
CC(C)Sc1nsc2nc(=O)c(C=C3C=Nc4ccccc43)c(N)n12	.	.	.	.	.	3	.
O=C(NCc1ccccn1)c1coc(=O)c(Br)c1	-12	27*	1	2	-1	8	.	PrPC confirm=-2;LD9 tox=0
O=C(NCCCn1nc(-c2ccco2)ccc1=O)Nc1ccccc1F	.	.	.	.	.	-15	.
C(=NN1CCCCCC1)c1ccc2ccccc2n1	94*	1	.	.	2	6	91*
Cn1c(-c2ccccc2)cc2onc(-c3ccccc3)c2c1=O	63*	6	-1	-4	-2	-8	32
Cc1cc(C)n(-c2ccc(=O)n([C@@H](C)C(=O)Nc3ccccc3-c3csc(C)n3)n2)n1	.	.	.	.	.	-10	.
Oc1ccc2c3c1O[C@H]1[C@@H](O)CC[C@@]4(O)[C@@H](C2)N(CC2CCC2)CC[C@]314	63*!	10	0	-1	-2	8	-6
c1ccc(-c2noc(-c3ccc4ccccc4c3)n2)nc1	89*	.	1	-17	-2	-3	87*
CN1CCN(c2ccc([N+](=O)[O-])c(N3CCCCC3)c2)CC1	-4	-14	0	-2	0	1	.
C#CCn1cc(/C=N/Nc2nc3ccccc3[nH]2)c2ccccc21	-35	36*	-3	62*	5	.	.	Rv3671c confirm=64*;PrPC confirm=10;LD9 tox=19*
CC(=O)c1c(C)[nH]c(C(=O)NCc2ccccc2)c1C	-17	5	-2	4	-6	2	.
Cc1nnc(SCc2ccccc2CSc2nnc(C)s2)s1	60*	-2	-1	1	-5	-1	14
